# Laboratory results reported in PubChem BioAssay.
# Values joined by “and” are separate entries in the source; they are usually repeats but may differ in a detail not shown here. Identical values can stand only once. Active and inactive are the calls of the source. Cut-off read from the data, not from the text of the source, unless noted: active = parasite load remaining mostly below about 12% (no sharp cut-off); inactive = mostly above about 10%.
# Key:
# [1] = liver-stage malaria parasite growth inhibition, primary screen, cell-based, HepG2, luciferase luminescence, HepG2 viability (AID 624349);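 note: 100% = mean of DMSO negative control wells on the same plate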; conditions: P. berghei liver stage in HepG2, luciferase luminescence, concentration not given here; parasite load remaining: stronger effect = lower value; viability: measured here: HepG2 viability without parasites
# [2] = stimulators of nuclear beta-catenin in C2C12, primary screen, imaging, WNT3A-conditioned medium, mouse C2C12, NPC library (AID 1117326; in the data active = nuclear beta-catenin stimulation mostly above about 4.2%, no sharp cut-off; inactive = mostly below about 10%; note: reference of the scale not given here); conditions: stronger effect = higher value
Compound,parasite load remaining [1],viability [1],nuclear beta-catenin stimulation ([2]; at 10 µM),"nuclear beta-catenin stimulation ([2]; stimulation, at 2 µM) [%]"
NS(=O)(=O)c1cc2c(cc1Cl)NC(CSCc1ccccc1)=NS2(=O)=O,72.5% (inactive) and 98.3% (inactive) and 56.3% (inactive),97% and 76.2% and 98.6%,-0.6% (inactive),0.7
CC(NCCC(c1ccccc1)c1ccccc1)c1ccccc1 (centres undefined),-2.42% (inactive) and 196% (inactive) and 56% (inactive),7.6% and 63.1% and 81.9%,27.6% (inactive),-0.2
O=C1c2c(O)cccc2Cc2cccc(O)c21,94% (inactive) and 68.1% (inactive),73% and 78.8%,-3.3% (inactive),-2
CCCCC1(COC(=O)CCC(=O)O)C(=O)N(c2ccccc2)N(c2ccccc2)C1=O,87.9% (inactive),101%,6.3% (inactive),4.7
O=C1c2cccc(O)c2C(=O)c2c(O)cccc21,32.6% (inactive),96.2%,-0.6% (inactive),8.2
CC(=O)OC/C=C(C)/C=C/C=C(C)/C=C/C1=C(C)CCCC1(C)C,135% (inactive) and 40.4% (inactive),96.6% and 98.5%,3.8% (inactive),3.9
Cc1onc(-c2ccccc2)c1C(=O)N[C@@H]1C(=O)N2[C@@H]1SC(C)(C)[C@@H]2C(=O)O,27.2% (inactive),72.5%,-2.3% (inactive),0.5
Oc1ccc(Cl)c2cccnc12,109% (inactive) and 39.2% (inactive),67.1% and 81.7%,26.2% (inactive),2.1
Cc1cnc(C(=O)O)c[n+]1[O-],22.9% (inactive),79.5%,2.4% (inactive),1.1
COc1cccc(OC)c1C(=O)N[C@@H]1C(=O)N2[C@@H]1SC(C)(C)[C@@H]2C(=O)O,72.2% (inactive) and 53.5% (inactive),72.9% and 91.1%,-0.9% (inactive),-1.1
CCCCc1ccc2nc(NC(=O)OC)[nH]c2c1,83.6% (inactive),85.5%,81.2% (active),61.1
OC[C@H]1O[C@@H](Oc2ccc(O)cc2)[C@H](O)[C@@H](O)[C@@H]1O,102% (inactive),72.2%,-2.1% (inactive),1
CC(=O)NO,102% (inactive) and 55.8% (inactive),71.8% and 93.7%,0% (inactive),0.9
Nc1ccc(S(=O)(=O)Nc2ccccn2)cc1,73.3% (inactive) and 71.4% (inactive) and 46.1% (inactive),93.8% and 68.3% and 99%,-0.3% (inactive),1
CN1CCC(OC(c2ccccc2)c2ccccc2)CC1,97.1% (inactive) and 89.2% (inactive) and 61.4% (inactive),96.1% and 75.8% and 94.2%,0.7% (inactive),1.6
O=C(O)[C@@H]1[C@H]2C[C@H]3c4[nH]c5ccccc5c4CCN3C[C@@H]2CC[C@@H]1O,106% (inactive) and 85.7% (inactive),104% and 83.6%,0.4% (inactive),1.8
Nc1ccc(S(=O)(=O)NC(=O)c2ccccc2)cc1,105% (inactive) and 86.8% (inactive) and 33.6% (inactive),105% and 73% and 95.8%,1.5% (inactive),1.1
CCOC(=O)n1ccn(C)c1=S,106% (inactive) and 140% (inactive) and 85.8% (inactive),108% and 84.5% and 77.4%,0.6% (inactive),-0.4
CCn1cc(C(=O)O)c(=O)c2cnc(N3CCNCC3)nc21,87.7% (inactive) and 144% (inactive),98.7% and 73%,1.9% (inactive),4.3
CCCCCCc1ccc(O)cc1O,87.3% (inactive) and 55.4% (inactive),71.9% and 91.6%,7.5% (inactive),2.1
CCC(=O)O[C@H]1[C@H](O[C@@H]2[C@@H](C)[C@H](O[C@H]3C[C@@](C)(OC)[C@@H](O)[C@H](C)O3)[C@@H](C)C(=O)O[C@H](CC)[C@@](C)(O)[C@H](O)[C@@H](C)C(=O)[C@H](C)C[C@@]2(C)O)O[C@H](C)C[C@@H]1N(C)C,85.6% (inactive) and 40.4% (inactive),67.9% and 93.1%,0.6% (inactive),-0.8
Nc1ncnc2nc[nH]c12,110% (inactive) and 37.4% (inactive),91.6% and 128%,-2.6% (inactive),-0.4
CC(=O)Nc1ccc(OCC(O)CNC(C)C)cc1 (centres undefined),80.4% (inactive) and 87% (inactive) and 55.4% (inactive),110% and 75.8% and 108%,0.5% (inactive),1.7
COc1ccc(C(=O)CC(=O)c2ccc(C(C)(C)C)cc2)cc1,168% (inactive) and 61% (inactive),84.8% and 202%,-0.4% (inactive),3
Oc1c(I)cc(I)c2cccnc12,92.2% (inactive) and 20.2% (inactive),77.1% and 92.8%,0.7% (inactive),1
C[C@]12CCC(=O)C=C1C=C[C@@H]1[C@@H]2CC[C@@]2(C)[C@H]1CC[C@@]21CCC(=O)O1,17.5% (inactive),73%,2.7% (inactive),1.9

Compound,parasite load remaining [1],viability [1],nuclear beta-catenin stimulation ([2]; at 10 µM),"nuclear beta-catenin stimulation ([2]; stimulation, at 2 µM) [%]"
O=C(CCCCC(=O)Nc1c(I)cc(I)c(C(=O)O)c1I)Nc1c(I)cc(I)c(C(=O)O)c1I,81.3% (inactive),93.2%,1.1% (inactive),3.3
COC(=O)Nc1nc2ccc(S(=O)c3ccccc3)cc2[nH]1 (centres undefined),162% (inactive) and 87.1% (inactive) and 49.8% (inactive),85.8% and 93.1% and 68.5%,57.7% (active),58.1
O=c1[nH]c(=O)n([C@H]2C[C@H](O)[C@@H](CO)O2)cc1F,13.4% (inactive),75%,21% (inactive),21.6
C[C@@H]1C[C@H]2[C@@H]3C[C@H](F)C4=CC(=O)C=C[C@]4(C)[C@@]3(F)[C@@H](O)C[C@]2(C)[C@@]1(O)C(=O)CO,102% (inactive),99.8%,-0.8% (inactive),0.3
O=C(O)c1ccc(S(=O)(=O)N(Cl)Cl)cc1,101% (inactive) and 53.6% (inactive),75.7% and 97.7%,0.3% (inactive),1.7
O=NN(CCCl)C(=O)NC1CCCCC1,11.7% (inactive),78%,11.8% (inactive),3.7
OCC(O)CN1CCN(c2ccccc2)CC1 (centres undefined),36.8% (inactive) and 188% (inactive) and 98.1% (inactive),50.7% and 71.2% and 93.7%,-1.5% (inactive),0.8
CCCCOc1ccc(CC(=O)NO)cc1,13.5% (inactive) and 151% (inactive) and 84.2% (inactive),47.8% and 71.4% and 91%,0% (inactive),0.3
C=C1c2cccc(O)c2C(O)=C2C(=O)[C@]3(O)C(O)=C(C(N)=O)C(=O)[C@@H](N(C)C)[C@@H]3[C@@H](O)[C@H]12,89.4% (inactive) and 160% (inactive) and 38% (inactive),79.4% and 68.3% and 93.9%,3.6% (inactive),2.7
COc1cc([C@H]2Oc3cc([C@H]4Oc5cc(O)cc(O)c5C(=O)[C@@H]4O)ccc3O[C@@H]2CO)ccc1O,75.8% (inactive),93%,3.7% (inactive),0.8
O=C(OCc1ccccc1)c1ccccc1,82.1% (inactive) and 33.8% (inactive),68.9% and 89.1%,0.4% (inactive),2.2
COc1cnc(NS(=O)(=O)c2ccc(N)cc2)nc1,75.1% (inactive) and 108% (inactive) and 64.2% (inactive),93.4% and 66.1% and 87.2%,0.2% (inactive),2
O=c1oc2cc(O)ccc2s1,62.7% (inactive),88.6%,-2.6% (inactive),0.6
CCCCCC(C)N (centres undefined),115% (inactive) and 42.4% (inactive),77.1% and 86.1%,1.8% (inactive),3.7
C[C@H](N)[C@H](O)c1cccc(O)c1,9.16% (inactive) and 99.4% (inactive) and 51.4% (inactive),46.8% and 91.2% and 209%,-0.7% (inactive),-0.1
O=c1cc[nH]c(=S)[nH]1,64% (inactive),87.2%,-0.3% (inactive),1.5
CCN(CC)Cc1cc(Nc2ccnc3cc(Cl)ccc23)ccc1O,2.94% (inactive) and 43.6% (inactive),35.5% and 83.9%,0.5% (inactive),-1.5
O=C(NC(Cc1cc(=O)[nH]c2ccccc12)C(=O)O)c1ccc(Cl)cc1 (centres undefined),149% (inactive) and 24.1% (inactive),88.8% and 69%,-0.8% (inactive),-1
COc1ccc(NS(=O)(=O)c2ccc(N)cc2)nn1,118% (inactive) and 103% (inactive) and 48% (inactive),101% and 69.5% and 83.6%,-1.8% (inactive),2.2
Cc1ccnc(NS(=O)(=O)c2ccc(N)cc2)n1,74% (inactive) and 287% (inactive) and 42.8% (inactive),92.3% and 68.7% and 98.8%,3.8% (inactive),1.5
COc1ccc(C2C(=O)c3ccccc3C2=O)cc1,126% (inactive) and 58.9% (inactive),68.9% and 89%,1.8% (inactive),1.4
C/C=C/c1ccc(OC)cc1,163% (inactive) and 38.2% (inactive) and 65% (inactive),88.5% and 100% and 126%,-1.7% (inactive),2.3
CC(N)CCCC(C)(C)O (centres undefined),31.8% (inactive) and 120% (inactive) and 114% (inactive),50.3% and 90.2% and 93.5%,2.3% (inactive),1.6
CC1CC(OC(=O)C(O)c2ccccc2)CC(C)(C)N1C (centres undefined),101% (inactive),101%,-1.4% (inactive),-0.1
CC(=O)OCC(COC(C)=O)OC(C)=O,142% (inactive) and 56.1% (inactive),73.5% and 86.5%,0.2% (inactive),3.4
